Test [1] concerns the target RAC-alpha serine/threonine-protein kinase (Homo sapiens) (UniProt P31749). The following applies: at 0.1 µM.
For test [2] the target is unchanged. The following applies: at 1 µM.
The target of test [3] is RAC-beta serine/threonine-protein kinase (Homo sapiens) (UniProt P31751). The following applies: at 0.1 µM.
For test [4] the target is unchanged. As to conditions: at 1 µM.
Test [5] has as its target RAC-gamma serine/threonine-protein kinase (Homo sapiens) (UniProt Q9Y243). As to conditions: at 0.1 µM.
For test [6] the target is unchanged. The following applies: at 1 µM.
The target in test [7] is G protein-coupled receptor kinase 6 (Homo sapiens) (UniProt P43250). As to conditions: at 0.1 µM.
Test [8] shares this target. As to conditions: at 1 µM.
The target in test [9] is T1, Rhodopsin kinase GRK7 (Homo sapiens) (UniProt Q8WTQ7).
T1 sequence (whole entry): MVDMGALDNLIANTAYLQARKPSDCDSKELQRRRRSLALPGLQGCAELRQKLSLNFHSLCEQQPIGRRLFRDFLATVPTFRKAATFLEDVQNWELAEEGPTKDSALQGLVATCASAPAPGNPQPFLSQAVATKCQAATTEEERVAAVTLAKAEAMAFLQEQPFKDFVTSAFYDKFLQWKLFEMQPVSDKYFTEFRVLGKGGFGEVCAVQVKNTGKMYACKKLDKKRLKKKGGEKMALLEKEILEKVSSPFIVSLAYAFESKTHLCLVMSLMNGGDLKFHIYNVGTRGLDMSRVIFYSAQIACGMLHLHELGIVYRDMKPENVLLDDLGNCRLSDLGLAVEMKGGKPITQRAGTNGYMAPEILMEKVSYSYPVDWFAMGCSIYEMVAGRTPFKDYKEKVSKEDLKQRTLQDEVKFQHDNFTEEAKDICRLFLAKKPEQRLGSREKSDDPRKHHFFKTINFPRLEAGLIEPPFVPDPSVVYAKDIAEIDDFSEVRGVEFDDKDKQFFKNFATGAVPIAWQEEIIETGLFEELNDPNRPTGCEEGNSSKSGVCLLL
The following applies: at 0.1 µM.

For test [10], the target named is T1, Rhodopsin kinase GRK7 (Homo sapiens). As to conditions: at 1 µM.

Inhibition data for 16 compounds are collected here from ChEMBL document CHEMBL1961873, “Compounds: GSK PKIS; Assays: Nanosyn kinase panel” (2012).

RAC-beta serine/threonine-protein kinase (Homo sapiens), sequence (P31751 whole entry): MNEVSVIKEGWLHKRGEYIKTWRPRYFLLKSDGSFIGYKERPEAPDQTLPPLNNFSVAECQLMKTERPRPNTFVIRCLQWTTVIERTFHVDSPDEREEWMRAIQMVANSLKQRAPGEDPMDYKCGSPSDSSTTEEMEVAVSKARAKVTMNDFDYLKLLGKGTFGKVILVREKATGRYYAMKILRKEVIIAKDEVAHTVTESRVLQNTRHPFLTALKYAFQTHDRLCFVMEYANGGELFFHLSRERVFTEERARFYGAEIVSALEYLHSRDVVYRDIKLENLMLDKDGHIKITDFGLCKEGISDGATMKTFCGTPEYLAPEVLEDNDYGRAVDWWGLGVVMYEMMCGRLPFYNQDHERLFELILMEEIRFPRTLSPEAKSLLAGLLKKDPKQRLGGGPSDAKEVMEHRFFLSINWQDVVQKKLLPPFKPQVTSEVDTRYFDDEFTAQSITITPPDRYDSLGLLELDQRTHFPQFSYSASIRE
RAC-gamma serine/threonine-protein kinase (Homo sapiens), sequence (Q9Y243 whole entry): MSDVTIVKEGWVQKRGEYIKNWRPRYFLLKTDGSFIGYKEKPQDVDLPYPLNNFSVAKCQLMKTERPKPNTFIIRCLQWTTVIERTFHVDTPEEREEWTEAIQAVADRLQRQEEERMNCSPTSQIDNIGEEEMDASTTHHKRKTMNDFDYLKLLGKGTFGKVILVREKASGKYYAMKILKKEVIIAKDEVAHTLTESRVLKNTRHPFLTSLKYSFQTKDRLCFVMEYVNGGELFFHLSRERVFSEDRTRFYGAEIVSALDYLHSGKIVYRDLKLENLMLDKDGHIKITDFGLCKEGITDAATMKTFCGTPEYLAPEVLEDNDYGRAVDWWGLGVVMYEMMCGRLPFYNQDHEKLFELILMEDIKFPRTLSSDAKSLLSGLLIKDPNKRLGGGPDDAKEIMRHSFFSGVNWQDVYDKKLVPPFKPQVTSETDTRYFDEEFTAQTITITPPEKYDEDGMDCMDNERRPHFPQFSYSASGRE
RAC-alpha serine/threonine-protein kinase (Homo sapiens), sequence (P31749 whole entry): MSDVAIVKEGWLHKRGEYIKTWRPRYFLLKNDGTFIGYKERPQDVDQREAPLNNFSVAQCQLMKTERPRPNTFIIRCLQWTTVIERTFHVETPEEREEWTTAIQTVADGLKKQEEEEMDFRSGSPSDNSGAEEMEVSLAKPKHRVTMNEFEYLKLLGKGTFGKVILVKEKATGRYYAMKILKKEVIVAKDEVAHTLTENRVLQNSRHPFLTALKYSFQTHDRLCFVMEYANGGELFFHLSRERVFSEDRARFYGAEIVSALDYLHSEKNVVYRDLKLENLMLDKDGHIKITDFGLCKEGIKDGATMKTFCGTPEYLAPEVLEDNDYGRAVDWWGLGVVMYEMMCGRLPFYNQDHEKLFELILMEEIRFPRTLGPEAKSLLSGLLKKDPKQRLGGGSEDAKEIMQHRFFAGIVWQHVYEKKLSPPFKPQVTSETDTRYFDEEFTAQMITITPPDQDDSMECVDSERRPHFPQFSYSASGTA
G protein-coupled receptor kinase 6 (Homo sapiens), sequence (P43250 whole entry, looked up): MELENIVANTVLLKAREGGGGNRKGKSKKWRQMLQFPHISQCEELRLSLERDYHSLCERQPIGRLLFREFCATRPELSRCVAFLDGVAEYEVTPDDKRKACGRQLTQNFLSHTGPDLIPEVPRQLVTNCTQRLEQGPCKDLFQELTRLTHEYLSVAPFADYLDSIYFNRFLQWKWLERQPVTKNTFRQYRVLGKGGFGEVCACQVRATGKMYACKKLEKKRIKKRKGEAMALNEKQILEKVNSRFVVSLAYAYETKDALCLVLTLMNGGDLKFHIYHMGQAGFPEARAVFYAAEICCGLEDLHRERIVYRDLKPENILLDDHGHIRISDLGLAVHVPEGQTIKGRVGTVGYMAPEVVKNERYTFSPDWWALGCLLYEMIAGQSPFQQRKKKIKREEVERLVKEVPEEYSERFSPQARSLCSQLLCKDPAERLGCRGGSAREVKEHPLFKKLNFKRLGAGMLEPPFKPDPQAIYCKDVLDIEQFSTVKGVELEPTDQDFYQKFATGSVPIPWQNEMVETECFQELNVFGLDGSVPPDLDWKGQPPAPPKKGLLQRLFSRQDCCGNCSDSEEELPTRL

Broadly, the inhibition is the change of the read-out against control, counted positive when it falls. Take `CCn1c(-c2nonc2N)nc2ccc(F)cc21`: the inhibition in [1] is 0.42%; in test [2] it was 0.42%; in [3], 1.94%; in test [4] it was 2.93%; in [5], 1.09%; in [6], 2.41%. Besides, the inhibition in [7] was 9.58%; in test [8], 11.3%; in test [9] it was 5.6%; in test [10] it was 11.3%.

For `Cc1ccc(O)cc1Nc1ccnc2ccc(S(C)(=O)=O)cc12`, the inhibition came out at 0.79% in test [1]; 0.22% in test [2]; 2.36% in [3]; 1.9% in test [4]; 1.87% in test [5]; 4.72% in [6]. The inhibition in test [7] came to 6.06%; in [8], 7.8%; in test [9] it was 3.42%; in [10], 9.64%.

With `NS(=O)(=O)c1cccc(-c2cc3ccncc3cc2OCc2ccccc2)c1`, the inhibition in test [1] is 1.37%; in test [2], 0.84%; in [3] it was 1.79%; in test [4] it was 2.65%; in test [5], 2.96%; in [6] it was 0.32%. For the same compound, the inhibition worked out at 0.24% in test [7], 2.95% in test [8], 2.9% in test [9] and 4.85% in [10].

Regarding `Nc1ccc(C#Cc2cncnc2Nc2ccc(OCc3cccc(F)c3)c(Cl)c2)cc1`, the inhibition in test [1] came out at 0.15%; in test [2], 1.42%; in test [3], 1.06%; in [4], 1.24%; in [5], 0.3%; in test [6] it was 2.19%. Besides, the inhibition is 0.63% in test [7], 0.83% in test [8], 5.58% in test [9] and 1.26% in test [10].

In the case of `O=C1Nc2ccc(-c3cccnc3)cc2C1=Cc1cc(Br)c(O)c(Br)c1`, the inhibition in test [1] is 1.65%; in test [2], 2.74%; in [3], 1.49%; in [4], 2.84%; in test [5] it was 1.24%; in test [6], 1.67%. For the same compound, the inhibition in test [7] amounted to 11.3%; in [8] it was 46.1%; in test [9], 20%; in test [10] it was 60.3%.

With `N#Cc1cccc(Nc2nccc(-c3cnn4ncccc34)n2)c1`, the inhibition in [1] is 0.4%; in [2], 1.36%; in test [3], 1.11%; in [4] it was 1.66%; in test [5], 3.16%; in [6] it was 5.1%. For the same compound, the inhibition stood at 2.91% in test [7], 8.01% in [8], 6.46% in test [9] and 21.6% in test [10].

Regarding `[O-][S+]1CCN(Cc2ccc(-c3ccc4ncnc(Nc5ccc(OCc6ccccc6)c(Cl)c5)c4c3)o2)CC1`, the inhibition was 0.1% in [1]; -0.3% in [2]; 0.29% in test [3]; 1.29% in test [4]; 0.15% in test [5]; 2.06% in [6]. Moreover, the inhibition in test [7] was -0.03%; in test [8], 1.12%; in [9], 7.76%; in test [10], -2.22%.

For the compound `CS(=O)(=O)CCNCc1nc(-c2ccc3ncnc(Nc4ccc(OCc5cccc(C(F)(F)F)c5)cc4)c3c2)cs1`, the inhibition in test [1] was 0.2%; in [2], -0.66%; in [3], -0.39%; in test [4] it was 0.39%; in test [5], 0.84%; in test [6], 1.91%. Further, the inhibition is 0.43% in test [7], 0.06% in test [8], 3.85% in test [9] and -1.01% in test [10].

In the case of `ON=C1CCc2cc(-c3nc(C4CCNCC4)[nH]c3-c3ccncc3)ccc21`, the inhibition in [1] is 0.07%; in [2] it was -0.21%; in test [3] it was 0.72%; in test [4], -1.73%; in test [5] it was -0.56%; in test [6] it was 0.98%. For the same compound, the inhibition in test [7] was 0.43%; in test [8], -2.74%; in test [9], -0.92%; in [10], 1.83%.

`Nc1nccc(-c2c(-c3ccc(F)cc3)nn3cc(C(F)(F)F)ccc23)n1`: the inhibition in test [1] was 0.02%; in test [2], -0.66%; in test [3], -0.52%; in [4] it was 0.01%; in test [5], 0.2%; in [6] it was -5.93%. Moreover, the inhibition was -1.46% in [7], -0.24% in test [8], 3.74% in [9] and 4.14% in [10].

For the compound `NC(=O)c1cccc(Nc2nccc(Nc3cccc(F)c3)n2)c1`, the inhibition in [1] is 0.22%; in test [2], -0.29%; in test [3], 0.22%; in [4], 0.58%; in test [5], 0.47%; in test [6], 3.46%. In addition, the inhibition in [7] was found to be 2.83%; in [8], 0.77%; in [9] it was 4.02%; in test [10], 2.39%.

Take `O=C(Nc1ccc(Oc2ccc3[nH]c(NC(=O)c4ccco4)nc3c2)cc1)Nc1cc(C(F)(F)F)ccc1F`: the inhibition in test [1] was -3.62%; in [2], -0.4%; in test [3] it was -3.05%; in [4], -2.64%; in test [5], -3.47%; in test [6], -4.94%. Further, the inhibition in test [7] is 0.72%; in test [8], -4.1%; in test [9] it was -0.48%; in test [10], -4.51%.

For `Cc1ccc2c(c1)/C(=N/Nc1ccc(S(N)(=O)=O)cc1)C(=O)N2`, the inhibition in test [1] was 0.76%; in test [2], -0.7%; in test [3] it was 2.19%; in test [4], -0.04%; in [5], -1.25%; in test [6] it was 0.38%. For the same compound, the inhibition in test [7] is -0.52%; in test [8], -1.05%; in [9], 0.29%; in test [10], 4.95%.

Regarding `COc1cc(Nc2nccc(-c3cnn4ncccc34)n2)cc(OC)c1`, the inhibition in [1] turned out to be 0.23%; in test [2] it was 0.24%; in test [3], 0.16%; in [4], 0.1%; in [5], 0.27%; in test [6], 1.18%. Further, the inhibition in test [7] is 0.91%; in test [8], -0.01%; in test [9], 6.32%; in test [10] it was 9.43%.

For the compound `c1ccc(Nc2ncc(-c3ccccc3)o2)cc1`, the inhibition in [1] amounted to 1.4%; in test [2], 0.83%; in test [3], 0.54%; in [4] it was 2.99%; in test [5], 1.75%; in test [6] it was 3.46%. The inhibition is 4.61% in test [7], 4.8% in test [8], 9.62% in test [9] and 4.71% in test [10].

For `C[C@@H](Oc1cc(-n2cnc3ccc(OC[C@@H](O)CO)cc32)sc1C(N)=O)c1ccccc1Cl`, the inhibition in test [1] was -0.94%; in test [2] it was -0.9%; in test [3], -0.48%; in test [4], -0.32%; in test [5], 0.07%; in test [6], -0.44%. For the same compound, the inhibition was 1.08% in [7], 4.23% in [8], -4.63% in [9] and 3.37% in test [10].
